Screening results deposited in PubChem by Broad Institute.
Shown is part of a subset that was picked to be rich in hits.
Tg IFNy HTS = T. gondii growth inhibition with IFN-gamma, primary screen, cell-based; Toxoplasma gondii growth in IFN-gamma-treated host cells; stronger effect = lower value; activity change, negative = inhibition, % (no concentration beside the values); 3.8% of 69,000 active; in the data active means activity change below about -70%, passing the limit was not always enough;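 further: host cells are HeLa cells infected with Toxoplasma gondii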
An asterisk follows results filed as active; i = inactive; ! = a repeat was not active.

SMILES	Tg IFNy HTS
Cc1ccc(S(=O)(=O)N2CCC3(CCCN(CC4CCOCC4)C3)C2)cc1 (stereo unspecified)	26
Cc1ncc(-c2ccnc(Nc3ccc(S(C)(=O)=O)cc3)n2)n1C(C)C	-77*
Nc1nccc(/C=C/c2c(F)cccc2Cl)n1	-74*
O=C(C1CCOCC1)N1CCCC[C@H]2CN(Cc3ccccc3)C[C@H]21	-11
O=S(=O)(c1cccs1)N1CCC2(CC1)Nc1cccnc1NC2=NC1CCCC1	94
CCOC(=O)N1CCC2(CC1)OC(=O)C(C)=C2C(=O)NCc1ccc(Cl)cc1	-39
COc1ccc(S(=O)(=O)Nc2ccc3c(c2)C(=O)N([C@H](C)CO)C[C@H](C)[C@@H](CN(C)Cc2ccc(C(F)(F)F)cc2)OCCCC[C@@H](C)O3)cc1	-91*
O=S(=O)(Nc1ccc2c(c1)oc1ccccc12)c1ccc2ccccc2c1	11
COCCSc1ncc(-c2cccc(F)c2)c(C2CCN(C(=O)/C=C/c3ccccn3)CC2)n1	-29
CCn1c(CC2CCN(CC3=CC[C@H]4C[C@@H]3C4(C)C)CC2)nn(C)c1=O	-36
COc1cccc(C(=O)Nc2ccc3c(c2)C(=O)N(C)C[C@@H](OC)[C@H](C)CN(C(=O)C2CC2)[C@H](C)CO3)c1	-19
Cc1noc(C)c1C(=O)NC(Cc1cc(=O)[nH]c(C2CCC2)n1)c1ccc(F)cc1 (stereo unspecified)	5
CCC(c1cccnc1)N(C)CC1CCC(N)CC1 (stereo unspecified)	-53
CCCN1C(=O)CCc2cc(NC(=O)c3ccc(F)c(Cl)c3)ccc21	-82*
Cc1nc(-c2ccc(F)cc2)sc1CCNC(=O)c1ccccc1Cl	-72*
COC(Cn1ccnc1-c1ccc(C)s1)c1cccs1 (stereo unspecified)	6
COc1ccc(CN2CCC3(CC(n4cnnc4)CO3)C2)cc1 (stereo unspecified)	-43
CO[C@H]1CN(C)C(=O)c2cc(NC(=O)Nc3cccc(Cl)c3)ccc2OC[C@H](C)N(C(=O)Nc2c(C)noc2C)C[C@@H]1C	54
Oc1[nH]c2ccccc2c1N=Nc1nc(Nc2ccccc2)nc(N2CCOCC2)n1	-99*
COc1ccc(CCNc2nc(-c3nnc(-c4ccc(F)cc4)o3)nc3ccccc23)cc1OC	497
O=S(=O)(c1ccccc1)N1CC2CN(Cc3ccccc3Cl)CC2C1 (stereo unspecified)	-6
COc1ccc(NC(=O)N(C)C[C@@H]2OCc3cnnn3CCCC(=O)N([C@H](C)CO)C[C@@H]2C)c(OC)c1	i
CCn1cc(CN2CCN(S(=O)(=O)Cc3ccccc3F)CC2)cn1	16
Clc1ccc(-n2ncc3c(NC4CCCCCCCCCCC4)ncnc32)cc1	11
C[C@H](O)C#Cc1ccc([C@H]2[C@@H](CO)N3CCCCN(CC4CC4)C[C@H]23)cc1	15
SMILES	Tg IFNy HTS
CNC(=O)CN1CCCn2cnc(COCc3ccco3)c2C1	1
CN(C)CCNC(=O)Cn1ncc2c(N3CCN(c4ccccn4)CC3)ncnc21	-10
CCOC(=O)N1CSCC1C(=O)O (stereo unspecified)	-42
COc1cc(C)c(C(c2ccc(N(C)C)cc2)c2ccc(N(C)C)cc2)cc1C	-97*
C[C@H](CO)N1C[C@H](C)[C@H](CN(C)S(=O)(=O)c2ccc(-n3cccn3)cc2)OCc2cn(nn2)CCCC1=O	59
CCOC(=O)c1c(-c2ccccc2)noc1C(C)=O	20
COc1cccc2c(=O)c(C/C=C(/C)Cl)c(C)[nH]c12	-81*
C=C1C(C)(C)[C@H]2CC[C@]1(C(=O)NCCc1nc3ccccc3c(=O)[nH]1)C2	20
O=C(CSc1cccc2cccnc12)OCC(=O)c1ccccc1	-89*
O=C(c1cccnc1)N1CCC(Cc2nc(-c3ccsc3)cc(=O)[nH]2)CC1	-7
CCOCC12CCCOC1CCN(Cc1ccc(C)s1)C2 (stereo unspecified)	-88*
Clc1ccc(-c2nc(NC3CCN(Cc4ccccc4)CC3)c3ccccc3n2)cc1	-65
O=C1C(Cc2ccccc2)N=C2c3ccccc3N=C(SCc3ccccc3F)N12 (stereo unspecified)	-36
O=C(c1cccs1)N1N=C(c2ccc(Cl)cc2)CC1(O)C(F)(F)F (stereo unspecified)	-97*
O=C(C[C@@H]1CC[C@@H](NC(=O)c2cccnc2)[C@@H](CO)O1)NCc1ccc(Cl)c(Cl)c1	-32
c1csc(CN2CCOC(CC3CCCCC3)C2)n1 (stereo unspecified)	18
O=C(O)c1ccccc1	12
Cc1ccc(C2=NC3(CCN(CC(=O)Nc4cc(Cl)ccc4C)CC3)NC2=O)cc1C	37
Cc1nn(-c2ccccc2)c2c1c(=O)n(C)c1ccccc21	-41
O=c1n(Cc2ccncc2)nc(C(F)(F)F)c2cccn12	10
Cc1noc(C)c1S(=O)(=O)Nc1ccc2c(c1)C(=O)N([C@H](C)CO)C[C@@H](C)[C@@H](CN(C)C(=O)NC1CCCCC1)O2	-10
N#C/C(=C1/SCC(c2ccccc2Cl)S1)n1ccnc1 (stereo unspecified)	8
C[C@]12CCC3C(CC=C4C[C@@H](O)CC[C@@]43C)C1CCC2[C@]1(C)CCC(=O)O1 (stereo partly specified)	-65
CN(C)CC(=O)N1CCCn2cnc(CNc3ncccn3)c2C1	14
CCc1ccc(NC(=O)CN2C(=O)CCc3cc(S(=O)(=O)N4CCC(C)CC4)ccc32)cc1	-77*
SMILES	Tg IFNy HTS
CCN(CC)C(=O)c1cc(C)nc2c1c(=O)n(Cc1nc(-c3ccccc3Cl)oc1C)c(=O)n2C	-22
CC(C)c1nnc(NC(=O)COc2ccc3c(c2)OCO3)s1	-85*
O=C(NCc1ccc2c(c1)OCO2)c1ccccc1C1CCNC1 (stereo unspecified)	-2
CCN(CC)Cc1cccc(NS(=O)(=O)NCc2ccccc2)c1	-4
O=C(Cc1ccc(Cl)cc1)NCCc1csc(-c2cccc(F)c2)n1	-7
O=C(Cc1ccccc1)N1CC[C@@H](O)[C@@H]1Cc1ccccc1	-4
CCOc1ccccc1-c1nc(Cn2nnc(C(=O)Nc3ccccc3CC)c2C)c(C)o1	-33
COCC(=O)N1CCc2c([nH]c3ccccc23)C1c1ccc(Cl)cc1 (stereo unspecified)	-16
Cc1oc(C2CCN(C(=O)Nc3cccc(F)c3C)CC2)nc1C(=O)N(C)C	-79*
COCCN1CCN(C(=O)C2CC=CC2)Cc2ccc(C)nc21	-5
FC(F)(F)c1cccc(NC(=S)Nc2cccc(C(F)(F)F)c2)c1	19
c1csc(-c2nc(N3CCCCC3)ncc2-c2ccncc2)c1	-98*
CC1=C(C(=O)NCc2cccc(F)c2)C2(CCN(S(C)(=O)=O)CC2)OC1=O	27
COCc1nnc(NC(=O)CCc2c(C)nc3cc(C)nn3c2C)s1	5
O=C(Nc1cccc(F)c1)c1nc(Nc2ccccc2)c2ccccc2n1	66
